The record followed here is PubChem BioAssay (NCI).

Test systems include NCI-H23 lung; NCI-H226 lung; NCI-H322M lung; HOP-62 NSCLC; NCI-H460 lung; HOP-92 NSCLC; NCI-H522 lung; A549/ATCC NSCLC; 786-0 renal; DU-145 prostate; K-562 leukemia; MALME-3M melanoma; MDA-MB-231 breast; RXF 393 renal; SF-268 CNS; SF-295 CNS; SF-539 CNS; UACC-257 melanoma; M14 melanoma.
What all share (assay): NCI-60 one-dose screen, 48 h (100 = growth as untreated, 0 = no growth, -100 = all killed)
Common to all, as to details: 10 µM unless noted

Compounds without any hit were thinned out: in the full panel of roughly 83,000, 20% have a hit.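 Testing used 96-well plates and a 48-hour single-concentration exposure. Example: -40 means 40% of the starting cells died.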 A number with no mark means an inactive call. The source made the active and inactive calls. How the source made its calls: active means growth percent below 10; inactive means the rest.

`CC(C)n1nc(C#Cc2cccc(NC(=O)c3cccc(C(F)(F)F)c3)c2)c2c(N)ncnc21`: the growth was -3.4% (active) with NCI-H23 lung; -0.0561% (active) in the test on NCI-H226 lung; -18.3% (active) with NCI-H322M lung; -37.9% (active) with HOP-62 NSCLC; 5.91% (active) in the test with NCI-H460 lung; -33.7% (active) in the test on HOP-92 NSCLC. In addition, the growth was -18.6% (active) in the test with NCI-H522 lung; -14.4% (active) in the test on A549/ATCC NSCLC; -20.9% (active) with 786-0 renal; -22.9% (active) in the test with DU-145 prostate; -22.6% (active) with K-562 leukemia; -39% (active) with MALME-3M melanoma. Besides, the growth in the test on MDA-MB-231 breast is -81.9% (active); in the test on RXF 393 renal, -76.8% (active); with SF-268 CNS, 3.1% (active); in the test with SF-295 CNS, -14.9% (active); in the test on SF-539 CNS it was -73.9% (active); in the test on UACC-257 melanoma, -18.2% (active). In addition, the growth in the test with M14 melanoma is -44% (active).

On to `C=C1C(=O)O[C@H]2[C@H]1CC/C(C(=O)NCCCCCCCCNC(=O)/C1=C/CC[C@@]3(C)O[C@H]3[C@H]3OC(=O)C(=C)[C@@H]3CC1)=C\CC[C@@]1(C)O[C@@H]21`, for which the growth in the test with NCI-H23 lung was 92.3%; in the test on NCI-H226 lung, 88.7%; in the test with NCI-H322M lung it was 94.9%; in the test with HOP-62 NSCLC it was 109%; in the test on NCI-H460 lung it was 110%; in the test on HOP-92 NSCLC it was 4.35% (active). In addition, the growth is -64.5% (active) with NCI-H522 lung; 82.9% in the test with A549/ATCC NSCLC; 85.1% in the test on 786-0 renal; 84.1% in the test with DU-145 prostate; 18.3% with K-562 leukemia; 16.4% in the test on MALME-3M melanoma. In addition, the growth with MDA-MB-231 breast is 74.3%; with RXF 393 renal, 43.1%; in the test with SF-268 CNS, 91.8%; in the test with SF-295 CNS, 110%; with SF-539 CNS it was 70.1%; in the test with UACC-257 melanoma, 61.8%. Also, in the test on M14 melanoma, the growth is 82.8%.

With `CCOC(=O)c1ccc(NC(=O)CCCN(CC)CC)cc1`, the growth with NCI-H23 lung was 95.4%; in the test with NCI-H226 lung it was 103%; in the test on NCI-H322M lung, 92.4%; in the test on HOP-62 NSCLC, 101%; with NCI-H460 lung, 107%; in the test with HOP-92 NSCLC it was 78%. Moreover, the growth with NCI-H522 lung is 63.6%; in the test on A549/ATCC NSCLC it was 90.5%; with 786-0 renal, 87.2%; with DU-145 prostate, 105%; with K-562 leukemia, 97.7%; with MALME-3M melanoma, 98.5%. Further, the growth in the test with MDA-MB-231 breast is 114%; with RXF 393 renal, 130%; with SF-268 CNS it was 104%; in the test with SF-295 CNS, 103%; in the test with SF-539 CNS, 103%; in the test with UACC-257 melanoma, 108%. Also, the growth with M14 melanoma was 91.3%.

Turning to `CC(C)(C)N1CC(OC(N)=O)C1`, the growth in the test with NCI-H23 lung is 91.2%; in the test on NCI-H226 lung, 98.2%; with NCI-H322M lung, 98.6%; in the test on HOP-62 NSCLC, 100%; in the test on NCI-H460 lung, 113%; with HOP-92 NSCLC it was 96.2%. In addition, the growth was 114% with NCI-H522 lung; 71.8% in the test with A549/ATCC NSCLC; 96.4% in the test with 786-0 renal; 109% in the test with DU-145 prostate; 130% in the test with K-562 leukemia; 106% in the test on MALME-3M melanoma. Further, the growth was 97.7% in the test on MDA-MB-231 breast; 29.1% with RXF 393 renal; 109% with SF-268 CNS; 113% in the test with SF-295 CNS; 98% in the test on SF-539 CNS; 4.43% (active) in the test with UACC-257 melanoma. The growth in the test on M14 melanoma is 97.6%.

For the molecule `COc1cc2c(=O)n(CCCn3ccnc3)c3c4cc5c(cc4ccc3c2cc1OC)OCO5`, the growth with NCI-H23 lung was 5.18% (active); in the test on NCI-H226 lung it was -42.5% (active); in the test with NCI-H322M lung, 17.5%; in the test on HOP-62 NSCLC, 10.5%; in the test on NCI-H460 lung, -9.42% (active); in the test with HOP-92 NSCLC it was -5.78% (active). For the same molecule, the growth in the test with NCI-H522 lung is 5.91% (active); with A549/ATCC NSCLC, 22%; in the test on 786-0 renal it was -57.3% (active); in the test with DU-145 prostate it was 15.2%; in the test with K-562 leukemia, 24%; in the test on MALME-3M melanoma it was 39.9%. Besides, the growth in the test on MDA-MB-231 breast is 7.7% (active); with RXF 393 renal, -27% (active); in the test with SF-268 CNS it was 29%; with SF-295 CNS, -18.4% (active); in the test on SF-539 CNS, -20.2% (active); with UACC-257 melanoma, 3.98% (active). The growth in the test with M14 melanoma was -4.48% (active).

For the molecule `Cc1[nH]c(-c2nc3ccccc3[nH]2)c(C)c1C(=O)N1CCOCC1`, the growth in the test with NCI-H23 lung was 88.5%; in the test with NCI-H226 lung it was 91.4%; in the test with NCI-H322M lung, 94.6%; in the test with HOP-62 NSCLC it was 105%; in the test on NCI-H460 lung, 101%; in the test with HOP-92 NSCLC, 91.1%. Moreover, the growth in the test on NCI-H522 lung is 91%; in the test with A549/ATCC NSCLC it was 101%; with 786-0 renal, 102%; in the test with DU-145 prostate, 107%; in the test on K-562 leukemia it was 106%; in the test with MALME-3M melanoma it was 95.7%. Further, the growth with MDA-MB-231 breast is 83.7%; in the test with RXF 393 renal it was 93.6%; with SF-268 CNS, 99.5%; with SF-295 CNS, 96%; in the test on SF-539 CNS, 96.2%; in the test with UACC-257 melanoma it was 94.1%. Besides, the growth in the test on M14 melanoma was 95%.

For `COc1ccc(C2CC(c3ccccc3)=NN2c2nc(C)c(C(C)=O)s2)cc1` (configuration not stated), the growth in the test with NCI-H23 lung was 99.3%; with NCI-H226 lung, 101%; in the test on NCI-H322M lung, 98.6%; in the test with HOP-62 NSCLC it was 101%; with NCI-H460 lung it was 106%; in the test on HOP-92 NSCLC, 95.4%. The growth was 88.3% with NCI-H522 lung; 98.7% in the test with A549/ATCC NSCLC; 101% in the test with 786-0 renal; 102% in the test on DU-145 prostate; 95% with K-562 leukemia; 95.2% in the test with MALME-3M melanoma. The growth in the test on MDA-MB-231 breast was 96.6%; in the test on RXF 393 renal it was 94.1%; with SF-268 CNS it was 91.3%; with SF-295 CNS it was 99%; in the test on SF-539 CNS, 94.3%; in the test with UACC-257 melanoma, 102%. Also, the growth in the test on M14 melanoma is 97.3%.

For `O=C1CCC(N2C(=O)c3cccc(NCCCC4CCN(CCNC(=O)c5cc6c(o5)C(=O)c5ccccc5C6=O)CC4)c3C2=O)C(=O)N1` (configuration not stated), the growth in the test with NCI-H23 lung is -59.6% (active); with NCI-H226 lung it was -69.2% (active); in the test with NCI-H322M lung it was -98.8% (active); in the test with HOP-62 NSCLC it was -52.9% (active); in the test with NCI-H460 lung it was -71.1% (active); in the test with HOP-92 NSCLC, 49%. The growth was -51.7% (active) in the test on NCI-H522 lung; -41.9% (active) with A549/ATCC NSCLC; -26.2% (active) in the test with 786-0 renal; -94.9% (active) in the test on DU-145 prostate; 2.99% (active) in the test on K-562 leukemia; -99.2% (active) in the test on MALME-3M melanoma. Further, the growth was -25.2% (active) with MDA-MB-231 breast; -52.9% (active) in the test with RXF 393 renal; -32.7% (active) with SF-268 CNS; -95.2% (active) in the test with SF-295 CNS; -99.1% (active) in the test with SF-539 CNS; -85.5% (active) in the test with UACC-257 melanoma. Also, the growth in the test with M14 melanoma is -83.2% (active).
